Results filed as inconclusive are left out. Activity calls are given as the source filed them. Rule for the calls, unless noted: active = hit-call score of the fitted dose curve at least 0.9, where 1 is the maximum; inactive = score below 0.9.
Legend:
[1] = ATG_CRE_CIS: Attagene CIS-FACTORIAL HepG2 Assay for human cAMP Responsive Element (CRE) binding protein 3 (AID 2282926); conditions: HepG2 CRE cis-reporter, Attagene multiplexed mRNA; actives raise or lower the signal
Outline: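 Induced reporter mRNA from a CRE cis element, measured in HepG2 among many multiplexed units at 24 h. Detection used RT-PCR plus capillary electrophoresis of fluorescent fragments; DMSO served as negative control.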

[2] = ATG_DR4_LXR_CIS: Attagene CIS-FACTORIAL HepG2 Assay for human Liver X Receptor (LXR), DR4 submotif (AID 2282929); conditions: HepG2 Attagene DR4 cis-reporter, mRNA transcription; actives raise or lower the signal
Outline: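 Cells were transfected with multiple reporter transcription units, exposed to chemicals for 24 hours, then lysed for RNA. Reporter mRNA induction was measured by RT-PCR with capillary electrophoresis detection and fitted in both directions relative to DMSO.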

[3] = biological target: Transcription factor E2F1 (Homo sapiens) (UniProt Q01094); test: ATG_E2F_CIS: Attagene CIS-FACTORIAL HepG2 Assay for human E2F Transcription Factor 1 (AID 2282935); conditions: HepG2 Attagene cis-reporter, E2F reporter RNA transcripts; actives raise or lower the signal
Chain of Transcription factor E2F1 (Homo sapiens) (Q01094 whole entry, looked up): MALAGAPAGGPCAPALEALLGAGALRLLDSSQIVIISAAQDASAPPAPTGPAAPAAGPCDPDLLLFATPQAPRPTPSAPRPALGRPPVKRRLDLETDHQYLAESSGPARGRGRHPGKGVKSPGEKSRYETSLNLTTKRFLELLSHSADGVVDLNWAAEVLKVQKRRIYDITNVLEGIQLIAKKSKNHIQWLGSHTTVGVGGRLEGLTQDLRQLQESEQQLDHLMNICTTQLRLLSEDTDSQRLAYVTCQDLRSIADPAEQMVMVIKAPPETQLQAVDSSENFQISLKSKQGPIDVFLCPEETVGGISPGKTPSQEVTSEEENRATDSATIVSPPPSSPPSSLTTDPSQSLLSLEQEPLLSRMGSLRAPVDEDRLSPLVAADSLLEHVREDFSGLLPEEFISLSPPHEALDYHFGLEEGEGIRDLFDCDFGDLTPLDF
Outline: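 Liver-derived HepG2 cells expressing transfected promoter-driven reporter units received test chemical for 24 hours. Signal gains or losses were fitted bidirectionally against DMSO.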

[4] = ATG_GLI_CIS: Attagene CIS-FACTORIAL HepG2 Assay for human Zinc Finger Protein GLI1 (AID 2282945); conditions: HepG2, Attagene cis-factorial reporter mRNA, GLI element; actives raise or lower the signal
Outline: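 Transiently transfected HepG2 cells report endogenous transcription factor activity via cis-element-driven reporter units. After 24 h compound exposure, reporter mRNA was measured by RT-PCR with capillary electrophoresis; bidirectional fitting against DMSO baseline.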

[5] = ATG_GRE_CIS: Attagene CIS-FACTORIAL HepG2 Assay for human Glucocorticoid Response Elements (GRE) (AID 2282947); conditions: HepG2 GRE cis-reporter, Attagene multiplex mRNA; actives raise or lower the signal
Outline: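 Fluorescence intensity of reporter-specific cDNA fragments, separated by capillary electrophoresis, provides the signal. Constructs carry cis-regulating promoters in transiently transfected HepG2 liver cells; 24 h incubation; fitting is bidirectional against DMSO.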

[6] = biological target: Hepatocyte nuclear factor 6 (Homo sapiens) (UniProt Q9UBC0); test: ATG_HNF6_CIS: Attagene CIS-FACTORIAL HepG2 Assay for human Hepatocyte Nuclear Factor 6 (HNF6) (AID 2282952); conditions: HepG2 Attagene cis-factorial HNF6 reporter transcription; actives raise or lower the signal
Chain of Hepatocyte nuclear factor 6 (Homo sapiens) (Q9UBC0 whole entry, looked up, the tested form may be a part): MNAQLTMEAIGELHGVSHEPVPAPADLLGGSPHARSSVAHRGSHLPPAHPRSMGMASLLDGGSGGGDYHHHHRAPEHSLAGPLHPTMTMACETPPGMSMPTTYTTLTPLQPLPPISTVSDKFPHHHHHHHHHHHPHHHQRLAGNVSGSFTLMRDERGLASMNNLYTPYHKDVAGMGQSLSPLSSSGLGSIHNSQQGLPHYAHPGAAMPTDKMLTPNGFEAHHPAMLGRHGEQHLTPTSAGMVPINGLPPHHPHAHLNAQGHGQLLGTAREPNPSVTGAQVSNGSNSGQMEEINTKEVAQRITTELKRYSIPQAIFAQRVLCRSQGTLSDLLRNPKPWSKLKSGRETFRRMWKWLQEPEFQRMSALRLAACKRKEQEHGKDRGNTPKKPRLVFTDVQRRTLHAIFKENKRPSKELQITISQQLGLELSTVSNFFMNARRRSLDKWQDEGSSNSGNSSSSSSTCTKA
Outline: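 First, HepG2 cells were transfected with the multiplexed cis reporter library and dosed with chemical for 24 h. Next, RNA was reverse-transcribed, PCR-amplified and fluorescently labelled. Finally, HpaI-digested fragments were read by capillary electrophoresis.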

[7] = biological target: Heat shock factor protein 1 (Homo sapiens) (UniProt Q00613); test: ATG_HSE_CIS: Attagene CIS-FACTORIAL HepG2 Assay for human Heat Shock Transcription Factor 1 (HSE) (AID 2282953); conditions: HepG2 HSE cis-reporter, Attagene RNA transcription; actives raise or lower the signal
Chain of Heat shock factor protein 1 (Homo sapiens) (Q00613 whole entry, looked up, the tested form may be a part): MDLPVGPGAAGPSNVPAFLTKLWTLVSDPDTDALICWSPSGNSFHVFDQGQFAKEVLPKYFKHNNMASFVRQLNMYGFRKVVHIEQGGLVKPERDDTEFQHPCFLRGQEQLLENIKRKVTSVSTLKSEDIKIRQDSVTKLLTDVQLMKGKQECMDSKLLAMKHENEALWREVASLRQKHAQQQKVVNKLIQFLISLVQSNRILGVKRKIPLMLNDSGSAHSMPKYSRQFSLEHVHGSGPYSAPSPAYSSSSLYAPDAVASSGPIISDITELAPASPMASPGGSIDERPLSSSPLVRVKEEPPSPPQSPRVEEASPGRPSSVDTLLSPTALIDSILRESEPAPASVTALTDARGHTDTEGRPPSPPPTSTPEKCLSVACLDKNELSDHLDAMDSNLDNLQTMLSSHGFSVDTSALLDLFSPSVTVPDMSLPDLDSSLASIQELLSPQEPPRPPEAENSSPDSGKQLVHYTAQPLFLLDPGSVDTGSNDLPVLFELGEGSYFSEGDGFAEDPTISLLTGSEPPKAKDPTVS
Outline: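 Endogenous transcription factor activity captured via cis-promoter reporter units transfected into HepG2; treatment lasted 24 h. Fluorescence intensity of reporter fragments analysed with bidirectional curve fitting, DMSO baseline.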

[8] = ATG_TA_CIS: Attagene CIS-FACTORIAL HepG2 Assay for human TA Basal Promoter (AID 2282964); conditions: HepG2 Attagene CIS-factorial TA basal promoter reporter; actives raise or lower the signal
Outline: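 Fluorescence from labelled RT-PCR reporter fragments, separated by capillary electrophoresis, gives the signal. Cells: HepG2 transiently carrying multiple reporter units, 24 h chemical dosing. Gain or loss relative to DMSO.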

[9] = ATG_TCF_b_cat_CIS: Attagene CIS-FACTORIAL HepG2 Assay for human T-Cell-Factor with beta-catenin (TCF/b-cat) (AID 2282965); conditions: HepG2 TCF/beta-catenin cis-reporter transcription, actives raise or lower the signal
Outline: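 HepG2 cells transiently transfected with cis-promoter-driven multiplexed reporter units; reporter mRNA measured 24 h after dosing by RT-PCR, FAM labelling, HpaI digestion and capillary electrophoresis. Bidirectional fitting relative to DMSO baseline.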

[10] = biological target: Transcriptional activator Myb (Homo sapiens) (UniProt P10242); test: ATG_Myb_CIS: Attagene CIS-FACTORIAL HepG2 Assay for human Myeloblastosis (Myb) Proto-Oncogene Transcription Factor (AID 2282986); conditions: HepG2 Attagene CIS-FACTORIAL Myb reporter transcription; actives raise or lower the signal
Chain of Transcriptional activator Myb (Homo sapiens) (P10242 whole entry, looked up): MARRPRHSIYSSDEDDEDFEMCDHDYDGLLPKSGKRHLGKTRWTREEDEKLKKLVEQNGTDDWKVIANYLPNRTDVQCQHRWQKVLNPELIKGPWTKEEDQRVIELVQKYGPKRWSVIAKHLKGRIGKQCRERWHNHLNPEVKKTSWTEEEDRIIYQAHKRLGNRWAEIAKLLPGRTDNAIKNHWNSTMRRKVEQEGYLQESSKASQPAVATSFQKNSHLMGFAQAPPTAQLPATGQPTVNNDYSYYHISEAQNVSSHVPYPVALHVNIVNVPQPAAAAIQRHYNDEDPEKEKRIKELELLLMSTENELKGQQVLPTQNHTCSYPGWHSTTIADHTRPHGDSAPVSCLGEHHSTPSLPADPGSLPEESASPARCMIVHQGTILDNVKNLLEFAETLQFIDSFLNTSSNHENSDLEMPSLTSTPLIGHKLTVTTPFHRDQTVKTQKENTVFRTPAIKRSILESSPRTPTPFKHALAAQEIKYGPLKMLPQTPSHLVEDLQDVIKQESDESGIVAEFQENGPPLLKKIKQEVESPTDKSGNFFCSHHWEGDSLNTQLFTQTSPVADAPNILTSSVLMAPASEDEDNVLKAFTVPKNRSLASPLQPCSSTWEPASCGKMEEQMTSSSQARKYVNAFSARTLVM
Outline: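 Steps: transfect HepG2 with cis-regulated reporter units; dose with chemical for 24 h; isolate RNA, reverse-transcribe, PCR-amplify and FAM-label reporter sequences; digest with HpaI; resolve by capillary electrophoresis. Activity fitted in both directions relative to DMSO.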

[11] = biological target: Nuclear respiratory factor 1 (Homo sapiens) (UniProt Q16656); test: ATG_NRF1_CIS: Attagene CIS-FACTORIAL HepG2 Assay for human Nuclear Respiratory Factor 1 (NRF1) Orphan Gene (AID 2282987); conditions: HepG2 NRF1 cis-element reporter, Attagene multiplex; actives raise or lower the signal
Chain of Nuclear respiratory factor 1 (Homo sapiens) (Q16656 whole entry, looked up, the tested form may be a part): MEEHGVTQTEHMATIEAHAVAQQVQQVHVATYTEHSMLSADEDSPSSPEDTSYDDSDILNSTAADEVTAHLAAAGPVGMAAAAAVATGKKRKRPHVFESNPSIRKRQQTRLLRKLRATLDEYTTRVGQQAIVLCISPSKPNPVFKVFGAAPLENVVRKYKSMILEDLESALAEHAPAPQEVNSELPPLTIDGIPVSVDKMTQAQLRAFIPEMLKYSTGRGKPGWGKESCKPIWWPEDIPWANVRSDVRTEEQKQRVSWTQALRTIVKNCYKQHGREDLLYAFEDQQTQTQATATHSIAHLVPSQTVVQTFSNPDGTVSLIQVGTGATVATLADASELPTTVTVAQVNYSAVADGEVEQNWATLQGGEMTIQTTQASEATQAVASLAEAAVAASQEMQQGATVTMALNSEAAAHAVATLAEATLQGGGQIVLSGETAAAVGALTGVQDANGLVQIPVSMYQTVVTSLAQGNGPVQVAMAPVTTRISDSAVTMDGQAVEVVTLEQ
Outline: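 Fluorescence intensity of labelled reporter cDNA fragments, resolved by capillary electrophoresis, served as readout for NRF1 cis-element activity. Transiently transfected HepG2 cells were dosed for 24 hours; activity in either direction was fitted against DMSO negative control.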

[12] = ATG_NFI_CIS: Attagene CIS-FACTORIAL HepG2 Assay for human Nuclear Factor I (NFI) (AID 2282989); conditions: HepG2 cis-regulatory reporter, NFI response element transcription; actives raise or lower the signal
Outline: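 Cells: human liver HepG2, transiently transfected with promoter-regulated reporter transcription units. Exposure 24 h. Detection: fluorescent RT-PCR products separated by capillary electrophoresis, normalised to DMSO negative control.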

[13] = biological target: Myc proto-oncogene protein (Homo sapiens) (UniProt P01106); test: ATG_Myc_CIS: Attagene CIS-FACTORIAL HepG2 Assay for human Myelocytomatosis (Myc) Proto-Oncogene Transcription Factor (AID 2282990); conditions: HepG2, Attagene cis-reporter transcription factor activity; actives raise or lower the signal
Chain of Myc proto-oncogene protein (Homo sapiens) (P01106 whole entry, looked up): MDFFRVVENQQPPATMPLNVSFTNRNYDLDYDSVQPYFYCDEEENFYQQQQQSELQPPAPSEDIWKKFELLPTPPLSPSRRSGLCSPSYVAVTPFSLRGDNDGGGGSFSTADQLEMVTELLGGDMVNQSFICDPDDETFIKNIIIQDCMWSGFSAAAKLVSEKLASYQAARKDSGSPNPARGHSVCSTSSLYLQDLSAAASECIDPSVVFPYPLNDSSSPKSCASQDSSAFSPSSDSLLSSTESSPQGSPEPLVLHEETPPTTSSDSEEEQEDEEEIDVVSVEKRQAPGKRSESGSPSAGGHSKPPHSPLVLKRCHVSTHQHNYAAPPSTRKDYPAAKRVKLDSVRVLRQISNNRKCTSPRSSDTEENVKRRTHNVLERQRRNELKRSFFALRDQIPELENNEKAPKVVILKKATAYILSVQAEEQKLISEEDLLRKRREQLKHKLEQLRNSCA
Outline: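 Transiently transfected HepG2 cells bearing cis-promoter reporter units for endogenous transcription factors; 24 h exposure. Reporter mRNA measured by RT-PCR, 6-FAM primer extension, HpaI cut and capillary electrophoresis; bidirectional fit relative to DMSO.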

[14] = ATG_NRF2_ARE_CIS: Attagene CIS-FACTORIAL HepG2 Assay for human Nuclear Factor Erythroid 2 Related Factor 2 (NFR2) response to Antioxidant Response Elements (ARE) (AID 2282992); conditions: HepG2 Attagene ARE/NRF2 reporter, transcription factor activity; actives raise or lower the signal;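 for AC50: reporter mRNA level measured by RT-PCR and capillary electrophoresis fluorescence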
Outline: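 Fluorescence intensity of reporter-specific cDNA fragments, separated by capillary electrophoresis, reflects mRNA induction in transfected HepG2 cells at 24 h. Activity is fitted bidirectionally, DMSO serving as baseline.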

[15] = ATG_Oct_MLP_CIS: Attagene CIS-FACTORIAL HepG2 Assay for human Octamer-Binding Transcription Factor (Oct) (AID 2282993); conditions: HepG2 Attagene cis-factorial Oct reporter, mRNA; actives raise or lower the signal
Outline: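 HepG2, transient MRTU transfection, cis promoter elements; 24 h dosing; RT-PCR/CE fluorescence read-out of reporter mRNA; fit both directions vs DMSO.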

[16] = biological target: Cellular tumor antigen p53 (Homo sapiens) (UniProt P04637); test: ATG_p53_CIS: Attagene CIS-FACTORIAL HepG2 Assay for human p53 Transcription Factor (AID 2282994); conditions: HepG2 p53 cis-element reporter, Attagene mRNA; actives raise or lower the signal
Chain of Cellular tumor antigen p53 (Homo sapiens) (P04637 whole entry, looked up): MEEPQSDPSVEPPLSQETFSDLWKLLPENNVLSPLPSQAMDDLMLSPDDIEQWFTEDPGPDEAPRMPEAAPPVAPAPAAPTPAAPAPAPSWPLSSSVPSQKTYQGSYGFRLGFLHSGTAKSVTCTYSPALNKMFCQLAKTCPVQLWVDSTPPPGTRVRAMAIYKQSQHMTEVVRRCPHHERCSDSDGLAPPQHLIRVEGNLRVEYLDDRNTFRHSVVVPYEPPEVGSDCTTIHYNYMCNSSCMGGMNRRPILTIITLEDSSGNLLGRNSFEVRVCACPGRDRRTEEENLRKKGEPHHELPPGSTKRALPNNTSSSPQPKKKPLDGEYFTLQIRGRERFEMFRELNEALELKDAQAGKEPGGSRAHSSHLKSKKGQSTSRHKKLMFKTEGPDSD
Outline: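 Transiently transfected HepG2 (multiple cis reporter transcription units); exposure 24 h; reporter RNA via RT-PCR, 6-FAM extension, 2 h HpaI digest at 37 C, CE detection; DMSO baseline.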

[17] = biological target: Nuclear receptor subfamily 1 group I member 2 (Homo sapiens) (UniProt O75469); test: ATG_PXR_TRANS: Attagene TRANS-FACTORIAL HepG2 Assay for human Pregnane X Receptor (PXR) (AID 2283008; active = hit-call score of the fitted dose curve at least 0.9, where 1 is the maximum)
Chain of Nuclear receptor subfamily 1 group I member 2 (Homo sapiens) (O75469 whole entry, looked up, the tested form may be a part): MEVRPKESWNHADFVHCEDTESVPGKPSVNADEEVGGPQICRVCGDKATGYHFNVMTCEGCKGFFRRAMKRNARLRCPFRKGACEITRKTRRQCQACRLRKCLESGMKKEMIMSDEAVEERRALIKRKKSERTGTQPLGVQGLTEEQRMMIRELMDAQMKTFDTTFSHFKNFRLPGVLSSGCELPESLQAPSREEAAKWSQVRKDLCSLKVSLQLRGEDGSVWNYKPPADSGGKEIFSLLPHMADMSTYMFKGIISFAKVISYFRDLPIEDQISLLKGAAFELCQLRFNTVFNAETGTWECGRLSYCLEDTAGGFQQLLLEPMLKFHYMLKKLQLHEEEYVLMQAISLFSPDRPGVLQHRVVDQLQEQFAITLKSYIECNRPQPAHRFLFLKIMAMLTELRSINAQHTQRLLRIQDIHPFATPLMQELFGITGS
Outline: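 Transient HepG2 transfectants carrying multiplexed reporter transcription units; PXR activity read through a Gal4 chimera. 24 h exposure. RT-PCR/CE fluorescence; upward curve fit referenced to DMSO.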

[18] = ATG_XTT_Cytotoxicity: Cytotoxicity Assessment in the Attagene TRANS-FACTORIAL HepG2 Assay (AID 2283584; active = hit-call score of the fitted dose curve at least 0.9, where 1 is the maximum;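 for AC50: XTT signal for cell number as viability in transfected HepG2 cells; cells exposed to compound for 24 h before reading; active means loss of viability signal versus DMSO baseline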)
Outline: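 HepG2 cells transiently transfected with GAL4-UAS multiple reporter units, dosed 24 h; cytotoxicity read by XTT as loss of signal versus DMSO baseline.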

[19] = biological target: Hypoxia-inducible factor 1-alpha (Homo sapiens) (UniProt Q16665); test: ATG_HIF1a_CIS: Attagene CIS-FACTORIAL HepG2 Assay for human Hypoxia Inducible Factor 1 (HIF1A) (AID 2282951); conditions: HepG2 Attagene cis-factorial HIF1a reporter transcription; actives raise or lower the signal
Chain of Hypoxia-inducible factor 1-alpha (Homo sapiens) (Q16665 whole entry, looked up): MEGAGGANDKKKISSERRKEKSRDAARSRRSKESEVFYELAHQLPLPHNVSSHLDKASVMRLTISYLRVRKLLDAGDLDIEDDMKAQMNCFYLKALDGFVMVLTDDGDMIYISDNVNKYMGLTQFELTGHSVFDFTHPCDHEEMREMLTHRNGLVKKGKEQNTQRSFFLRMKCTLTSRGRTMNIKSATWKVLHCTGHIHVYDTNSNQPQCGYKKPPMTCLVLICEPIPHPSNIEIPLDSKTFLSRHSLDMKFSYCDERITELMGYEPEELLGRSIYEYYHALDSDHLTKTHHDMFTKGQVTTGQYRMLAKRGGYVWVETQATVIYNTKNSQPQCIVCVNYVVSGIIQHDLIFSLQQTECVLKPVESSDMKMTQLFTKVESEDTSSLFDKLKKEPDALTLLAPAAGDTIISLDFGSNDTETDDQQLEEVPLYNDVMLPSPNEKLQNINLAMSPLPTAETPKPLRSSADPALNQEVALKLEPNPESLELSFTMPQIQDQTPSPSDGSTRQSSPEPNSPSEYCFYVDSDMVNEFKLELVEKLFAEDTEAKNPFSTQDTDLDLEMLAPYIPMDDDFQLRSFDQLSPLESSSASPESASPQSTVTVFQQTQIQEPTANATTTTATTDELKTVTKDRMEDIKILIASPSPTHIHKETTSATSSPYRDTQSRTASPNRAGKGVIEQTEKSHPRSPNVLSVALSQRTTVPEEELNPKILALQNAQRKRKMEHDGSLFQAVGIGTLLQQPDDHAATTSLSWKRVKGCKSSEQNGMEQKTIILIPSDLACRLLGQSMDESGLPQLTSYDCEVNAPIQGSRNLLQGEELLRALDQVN
Outline: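 Measures endogenous transcription-factor activity through cis-regulated reporter mRNA in HepG2. Cells dosed 24 h; transcripts quantified by RT-PCR with 6-FAM-labelled products separated by capillary electrophoresis; DMSO serves as negative control.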

[20] = ATG_TGFb_CIS: Attagene CIS-FACTORIAL HepG2 Assay for human Transforming Growth Factor (TGF) (AID 2282967); conditions: HepG2 Attagene CIS TGFb reporter, mRNA transcription; actives raise or lower the signal
Outline: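 Bidirectional fitting relative to DMSO gave the endpoint. Underlying data: reporter mRNA from HepG2 cells carrying transiently transfected cis-regulated reporter constructs, harvested 24 h after dosing and analyzed by RT-PCR and capillary electrophoresis.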

Measured: AC50

Nc1ccc(S(=O)(=O)Nc2cnc3ccccc3n2)cc1
not listed: [19] | [20]
inactive: all other assays above

CN(C)N=Nc1ccccc1
active: [14] 177 µM
not listed: [5] | [13] | [20]
inactive: all other assays above

OCCOCCOCCOCCOCCO
not listed: [3] | [5] | [8] | [9] | [13] | [17]
inactive: all other assays above

CN(C)CCCN1c2ccccc2CCc2ccc(Cl)cc21
active: [9] 7.29 µM | [14] 17.7 µM | [16] 4.07 µM | [18] 25.7 µM
not listed: [13] | [19] | [20]
inactive: all other assays above
